BLM inh-1 – blocks DNA unwinding by human BLM helicase. recombinant BLM DNA unwinding, fluorescence dequenching. Potency, µM (titrated, usually from 56.1 µM), most hits filed as inhibitors. P54132. hit rate 0.2% among 350,000. AID 2528; further: nearly all actives have a fitted effect of over 35% in size
L3MBTL1 block – blocks human L3MBTL1; Potency, µM (highest dose often 57.1 µM), most hits filed as inhibitors; AlphaScreen L3MBTL1–H3K9me1 peptide binding; hit rate 0.66% among 230,000; AID 485360; Q9Y468; further: nearly all actives have a fitted effect of over 60% in size
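AlphaScreen proximity signal between nickel-chelate acceptor and streptavidin donor beads (final 10 ug/mL) reports binding of 50 nM L3MBTL1 to 75 nM biotin-H3 K9me1 peptide; complex incubated with compounds 30 min at room temperature; cefsulodin titration as control.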
FEN1 inh – inhibitors of human flap endonuclease 1. P39748. Recombinant FEN1 flap cleavage, fluorescence, 15 min. Potency, µM (doses to about 114 µM), most hits filed as inhibitors. hit rate 0.35% among 390,000. AID 588795; further: nearly all actives have a fitted effect of over 65% in size
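Recombinant FEN1 (10 nM) was preincubated with pin-transferred compounds for 15 min at room temperature, then flap DNA substrate (50 nM final) was added. Plates were read at 0 and 15 min, and normalized concentration–response data were fitted to a four-parameter Hill equation.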
WRN inhibitor – blocks human WRN helicase; Q14191; WRN helicase unwinding, fluorescent forked duplex, kinetic; Potency, µM (series often up to 114 µM), most hits filed as inhibitors; hit rate 0.46% among 360,000; AID 651768; further: nearly all actives have a fitted effect of over 55% in size
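WRN at 20 nM final was preincubated with compound for 15 min at room temperature; reaction started with 100 nM forked duplex oligonucleotide carrying fluorophore and quencher plus 2 mM ATP (final). Unwinding followed kinetically by red fluorescence (ex 525/em 598 nm).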
RECQ1 inh-1 – inhibitors of human RECQ1 DNA helicase. P46063. AID 2549. Potency, µM (doses to about 57.3 µM), actives largely listed as inhibitors. hit rate 0.54% among 240,000. RECQ1 DNA unwinding, red fluorescence kinetic read; further: nearly all actives have a fitted effect of over 30% in size
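RECQ1T1 50 nM; forked duplex (20 bp + 30-nt ss tails) 200 nM, ATP 2 mM final; pH 8.0, 2 mM MgCl2, 2.5 ug/ml poly(dI-dC); 15 min compound preincubation; discontinuous kinetic read over 2 h at RT.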
BLM inh-2 – BLM (human) helicase inhibition, confirmation; shares compounds with BLM inh-1; Potency, µM, actives largely listed as inhibitors; hit rate 40% among 220; AID 2585; BLM DNA unwinding, fluorescence quenching, biochemical;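 further: strand separation dequenches TAMRA so unwinding raises red fluorescence; series mostly up to about 69 µM; nearly all actives have a fitted effect of over 45% in size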
RECQ1 inh-2 – blocks human RECQ1 DNA unwinding | shares compounds with RECQ1 inh-1 | recombinant RECQ1 DNA unwinding, red fluorescence | Potency, µM (titrated, usually from 119 µM), actives largely listed as inhibitors | hit rate 15% among 1,100 | AID 504841; further: nearly all actives have a fitted effect of over 50% in size
A number is an active result; . = inactive; ? = inconclusive; / = not tested or not shown; ! = a repeat was not active; [ ] = dose if it differs, or a comment. Most compounds without a hit are left out; they make up all but 0.99% or so of the library. The call rests on the fitted dose curve; in most records, active means well fitted curve in the direction sought with a large enough effect; inconclusive means small, poorly fitted or top-dose-only effect, or another doubt; inactive means no such curve, though single readings can be large; an effect the other way counts as inactive or inconclusive.

SMILES | BLM inh-1 | L3MBTL1 block | FEN1 inh | WRN inhibitor | RECQ1 inh-1 | others
CC/C(=N\N1CCCCCC1)c1c(O)n(-c2ccccc2C)c(=O)[nH]c1=O | . | . | . | . | .
Cc1ccc(S(=O)(=O)Oc2ccccc2C=C2C(=O)NC(=O)NC2=O)cc1 | / | / | / | . | /
CN(C)[C@@H]1C(=O)C(C(N)=O)=C(O)[C@@]2(O)C(=O)C3=C(O)c4c(O)cccc4[C@@](C)(O)C3[C@H](O)C12 (some centres undefined) | / | 3.2µM | 16µM! | 40µM! | /
Cc1cccc(-n2c(O)c(/C=C/C=Nc3ccccc3)c(=O)[nH]c2=O)c1 | . | . | . | . | .
Cc1cc(C=C2C(=O)N(C)C(=S)N(C)C2=O)c(C)n1-c1cccnc1 | 18µM | . | . | ? | .
O=C(N/N=C/C1C(=O)NC(=S)N(c2ccccc2)C1=O)c1cc(Br)c(O)c(Br)c1 (centres undefined) | . | 13µM | . | 79µM | ?
Cc1ccc(-n2c(O)c(/C=C3/C(c4ccccc4)=Nc4ccccc43)c(=O)[nH]c2=O)cc1 | . | . | . | ? | .
N#CC(C#N)=Cc1ccc(O)c(O)c1 | . | 22µM | . | . | .
Brc1c(NC2=NCCN2)ccc2nccnc12 | . | . | ? | / | .
O=c1[nH]c(=O)n(-c2ccc(Cl)cc2)c(O)c1C=NCCN1CCCCC1 | . | / | . | . | .
CCCCn1c(NS(=O)(=O)c2ccccc2)c(C(=O)OCC)c2nc3ccccc3nc21 | 1.4µM | 4.5µM | . | . | . | BLM inh-2=.
CC1CCN(C(=O)c2ccc(N3CC4CC(C3)c3cccc(=O)n3C4)c([N+](=O)[O-])c2)CC1 (centres undefined) | . | . | . | . | .
CCc1nnc(NC(=O)CSc2ccc(-c3ccco3)nn2)s1 | 14µM | / | . | . | ? | BLM inh-2=?;RECQ1 inh-2=.
O=C1C(I)=CC(=C(c2cc(I)c(O)c(I)c2)c2ccccc2C(=O)O)C=C1I | 16µM | / | / | / | /
Cc1ccc(CSc2n[nH]c(N)n2)cc1 | . | . | . | . | 28µM | RECQ1 inh-2=.
O=C1NC(=O)C(=Cc2ccccc2Oc2ccc(F)cc2)C(=O)N1 | . | / | . | 32µM | .
Cc1ccc(-n2c(O)c(C=NCc3ccco3)c(=O)[nH]c2=S)cc1C | ? | 32µM | . | ? | .
Cc1ccc(-c2nc3c(=O)n(C)c(=O)nc-3n(C)n2)cc1 | / | / | . | / | /
O=C1C=C(N2CC2)c2ccccc2C1=O | / | / | / | 45µM | /
CCC1(c2ccccc2)CCC(=O)NC1=O (centres undefined) | . | / | / | / | .
C=CCN1C(=O)NC(=O)/C(=C/c2cccn2C)C1=O | . | . | . | . | .
Cc1c(C(=O)N2CCC3(CC2)OCCO3)sc2ncnc(N3CCc4ccccc4C3)c12 | . | / | . | . | .
CN1C(=O)C(=Cc2ccccc2Oc2ccc(Cl)c(F)c2)C(=O)N(C)C1=O | . | . | . | 50µM | .
O=c1oc2ccccc2c(O)c1C(c1ccccn1)c1c(O)c2ccccc2oc1=O | . | . | . | . | 7.9µM | RECQ1 inh-2=?
CC(=NCCCn1ccnc1)c1c(O)n(C)c(=O)n(C)c1=O | . | . | . | . | .
SMILES | BLM inh-1 | L3MBTL1 block | FEN1 inh | WRN inhibitor | RECQ1 inh-1 | others
Cc1cccn2c(=O)c(C=Nc3ccccc3)c(NCc3ccco3)nc12 | . | . | ? | . | ? | RECQ1 inh-2=.
Cc1ccc(N2C(=O)NC(=O)/C(=C/c3cnn(-c4ccc(C)cc4)c3)C2=O)cc1 | . | . | . | . | .
[O]=[Sb]([OH])([OH])[c]1ccccc1 | / | / | 50µM | / | /
COC[C@H]1OC(=O)c2coc3c2[C@@]1(C)C1=C(C3=O)C2CCC(=O)[C@@]2(C)C[C@H]1OC(C)=O (some centres undefined) | . | / | 13µM! | / | 35µM
Cn1ncnc2c(=O)n(C)c(=O)nc1-2 | 1.1µM | . | . | .[11.6 µM] | ?
Cc1ccc(/C=C2/C(=O)NC(=O)N(C)C2=O)cc1 | . | . | . | ? | .
O=C(Nc1cc[c]([Sb](=[O])([OH])[OH])cc1)c1ccccc1 | / | / | 40µM | / | /
COC[C@H]1OC(=O)c2coc3c2[C@@]1(C)C1=C(C3=O)[C@H]2CCC(=O)[C@@]2(C)C[C@H]1OC(C)=O | . | / | / | / | 13µM
O=C(O)CCn1cc(C=C2C(=O)NC(=S)NC2=O)c(-c2cccc(Cl)c2)n1 | . | . | . | 45µM | .
O=C(Cn1ncn2c(cc3cc(F)ccc32)c1=O)N1CCC2(CC1)OCCO2 | . | / | . | . | /
CCOc1ccccc1N1C(=O)NC(=O)/C(=C/c2ccc3c4c(cccc24)CC3)C1=O | . | . | . | 50µM | .
COc1ccc(N=Nc2c(O)[nH]c(=S)[nH]c2=O)cc1 | . | . | . | . | .
CC(=O)OC12COC1CC(O)C1(C)C(=O)C(O)C3=C(C)C(O)CC(O)(C(OC(=O)c4ccccc4)C21)C3(C)C (centres undefined) | / | / | . | . | /
CCn1c(N)c(C(=O)NC)sc1=S | . | / | . | 56µM | .
O=C(Cc1ccccc1)OCc1ccccc1 | / | . | . | . | .
O=c1[nH]c(=S)n(-c2ccccc2F)c(O)c1C=NCc1ccco1 | . | . | . | . | .
O=C1NC(=O)C(=C/C=C/c2coc3ccc(Br)cc3c2=O)C(=O)N1 | . | . | / | / | 35µM
Cc1cc(OCC(=O)OC(C)(C)C)c2c3c(c(=O)oc2c1)CCC3 | . | . | . | . | .
CC1(C)CC(=O)C2=C(C1)OC(N)=C([N+](=O)[O-])C2c1ccc(C#N)s1 (centres undefined) | . | . | . | . | 28µM
CCCN(CCC)CCc1ccc(O)c(O)c1 | / | / | / | / | .
CN(C)[C@@H]1C(=O)C(C(N)=O)=C(O)[C@@]2(O)C(=O)C3=C(O)c4c(O)ccc(Cl)c4[C@@](C)(O)C3C[C@@H]12 (some centres undefined) | . | ? | 45µM | . | .
N#CC1=C(N)Oc2c(c(=O)oc3ccccc23)C1c1ccc([N+](=O)[O-])o1 (centres undefined) | . | ? | 50µM | ? | .
O=C(O)C(Br)Br | / | / | / | / | 35µM
CCN(CC)C(=O)c1ccc2c(c1)C1C=CCC1C(C(=O)O)N2 (centres undefined) | . | / | ? | 45µM | /
O=C(O)CCn1cc(C=C2C(=O)NC(=O)NC2=O)c(-c2ccc(Br)cc2)n1 | . | . | . | ? | .
CC(C)(O)[C@@H]1[C@H]2OC(=O)[C@@H]1[C@]1(O)C[C@H]3O[C@]34C(=O)O[C@H]2[C@@]14C (tested in a mixture with another compound) | . | / | / | / | .
O=C(N/N=C/c1c(O)n(C2CCCCC2)c(=S)[nH]c1=O)c1ccccc1 | . | / | . | . | /

Assay outcomes: PubChem BioAssay, National Center for Advancing Translational Sciences (NCATS)
